# Results published in PubChem BioAssay (NCI).
# The panel holds about 83,000 compounds, 20% with a hit somewhere; the sample as a whole holds those more often.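 Cell lines were cultured in 96-well plates, exposed to a single compound concentration, and assessed for percent growth 48 hours later.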 A number with no mark means an inactive call. Calls of active or inactive are those of the source. The calls were made as follows: active = growth percent below 10; inactive = the rest.
# Legend:
# Test in all cases: NCI-60 one-dose screen, 48 h (100 = growth as untreated, 0 = no growth, -100 = all killed)
# Conditions in all cases: 10 µM unless noted
# SK-MEL-2 melanoma = tested on: SK-MEL-2 melanoma
# EKVX NSCLC = tested on: EKVX NSCLC
# SN12C renal = tested on: SN12C renal
# UO-31 renal = tested on: UO-31 renal
# TK-10 renal = tested on: TK-10 renal
# ACHN renal = tested on: ACHN renal
# A498 renal = tested on: A498 renal
# CCRF-CEM leukemia = tested on: CCRF-CEM leukemia
# MOLT-4 leukemia = tested on: MOLT-4 leukemia
# SR leukemia = tested on: SR leukemia
# OVCAR-5 ovarian = tested on: OVCAR-5 ovarian
# OVCAR-4 ovarian = tested on: OVCAR-4 ovarian
# SK-OV-3 ovarian = tested on: SK-OV-3 ovarian
# IGROV1 ovarian = tested on: IGROV1 ovarian
# OVCAR-3 ovarian = tested on: OVCAR-3 ovarian
# HS 578T breast = tested on: HS 578T breast
# NCI/ADR-RES ovarian = tested on: NCI/ADR-RES ovarian
# RPMI-8226 leukemia = tested on: RPMI-8226 leukemia
# OVCAR-8 ovarian = tested on: OVCAR-8 ovarian
Structure (SMILES),growth (SK-MEL-2 melanoma) [%],growth (EKVX NSCLC) [%],growth (SN12C renal),growth (UO-31 renal),growth (TK-10 renal),growth (ACHN renal),growth (A498 renal),growth (CCRF-CEM leukemia),growth (MOLT-4 leukemia) [%],growth (SR leukemia),growth (OVCAR-5 ovarian) [%],growth (OVCAR-4 ovarian),growth (SK-OV-3 ovarian) [%],growth (IGROV1 ovarian),growth (OVCAR-3 ovarian) [%],growth (HS 578T breast) [%],growth (NCI/ADR-RES ovarian) [%],growth (RPMI-8226 leukemia),growth (OVCAR-8 ovarian) [%]
COc1ccc(-c2nc3sc(-c4ccc(Cl)cc4)cn3n2)cc1,106,47.5,5.26% (active),-7.46% (active),-30.8% (active),-74% (active),-25.3% (active),69.5%,82.6,51.1%,52,-63.3% (active),49.5,7.07% (active),24.7,27,45.6,,
COC(=O)/C=C1\S/C(=N\Nc2ccc([N+](=O)[O-])cc2[N+](=O)[O-])N(C2CCCCC2)C1=O,90.5,78.5,21.6%,19.2%,60.2%,42.3%,63.1%,17.9%,42.7,,84.3,47.1%,96.8,58.4%,25.2,65.2,,-21.8% (active),35.4
CNCCCNc1nc2ccccc2c2c(=O)c3cc(OC)ccc3sc12,113,87.4,78.4%,52.4%,98.8%,70.5%,56.5%,11.9%,48.3,-30.2% (active),92.2,61.2%,84.9,68.1%,75.7,75,80.6,,72.7
c1ccc2c(-c3nc(-c4c[nH]c5ccncc45)cs3)c[nH]c2c1,97.8,35,68.9%,44.4%,56.4%,23.5%,85.5%,2.54% (active),30,,70.8,59.5%,73.3,54.2%,72.3,72.3,,10.9%,60.2
CCCCOc1nc2ccc(OC)cc2cc1-c1cc(-c2ccc(Cl)cc2)nc(-c2ccc(Cl)cc2)c1,103,98.2,101%,90%,104%,96.3%,83.5%,103%,113,107%,98.7,99.5%,108,105%,112,100,105,,104
CCN1C(=O)N(CC)C2Nn3c(s/c(=C4\C(=O)N(CC(C)C)c5ccccc54)c3=O)=NC21 (stereo not given),66.4,63.8,48.9%,49.8%,13.1%,52.5%,-6.38% (active),42.6%,48.7,,52.5,56.5%,56.2,47.9%,21.5,40.5,11.3,50.6%,44.7
